Source: PubChem
HPGD inh – HPGD (human) dehydrogenase inhibition; purified HPGD, NADH fluorescence kinetic, PGE2 substrate; Potency, µM, hits mostly inhibitors; 4.3% of 150,000 active; active = well fitted inhibition curve with a large enough effect, not every such curve was filed as active; inconclusive = small, poorly fitted or top-dose-only effect, or another doubt; inactive = no such curve, though single readings can be large or run the other way
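NADH formation kinetics: reaction with 30 uM PGE2 and 1 mM NAD+ (final), 20 nM enzyme, Tris-HCl pH 8 with Tween 20, after 15 min compound preincubation at room temperature. Fluorescence change, last versus first of five reads.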
Lamin A splicing – modulators of lamin A splicing. AID 1487. 0.01% of 200,000 active. Potency, µM (top dose mostly 46.1 µM), most hits filed as inhibitors. HeLa LMNA splicing GFP/RFP minigene ratio, 48 h; active = well fitted inhibition curve with a large enough effect in the signal ratio, with a control signal flat, not every such curve was filed as active; inconclusive = small, poorly fitted or top-dose-only effect, or effect the other way, or a change in a side signal; the % refers to the signal ratio
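S3 HeLa cells stably expressing lamin A-EGFP splicing minigene plus DsRed2, 600 cells/well, 48 h compound exposure at 37C. Laser-scanning cytometry; analysed as GFP (500-530 nm)/RFP (575-640 nm) total intensity ratio; 0.5% DMSO vehicle.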
ALDH1A1 block – ALDH1A1 (human) enzyme inhibition | Potency, µM (series often up to 75.3 µM), actives largely listed as inhibitors | Purified ALDH1A1, NADH fluorescence, propionaldehyde substrate | P00352 | 7.3% of 220,000 active; active = well fitted inhibition curve with a large enough effect, not every such curve was filed as active; inconclusive = small, poorly fitted or top-dose-only effect, or another doubt; inactive = no such curve, though single readings can be large or run the other way
Target sequence (P00352 whole entry, looked up): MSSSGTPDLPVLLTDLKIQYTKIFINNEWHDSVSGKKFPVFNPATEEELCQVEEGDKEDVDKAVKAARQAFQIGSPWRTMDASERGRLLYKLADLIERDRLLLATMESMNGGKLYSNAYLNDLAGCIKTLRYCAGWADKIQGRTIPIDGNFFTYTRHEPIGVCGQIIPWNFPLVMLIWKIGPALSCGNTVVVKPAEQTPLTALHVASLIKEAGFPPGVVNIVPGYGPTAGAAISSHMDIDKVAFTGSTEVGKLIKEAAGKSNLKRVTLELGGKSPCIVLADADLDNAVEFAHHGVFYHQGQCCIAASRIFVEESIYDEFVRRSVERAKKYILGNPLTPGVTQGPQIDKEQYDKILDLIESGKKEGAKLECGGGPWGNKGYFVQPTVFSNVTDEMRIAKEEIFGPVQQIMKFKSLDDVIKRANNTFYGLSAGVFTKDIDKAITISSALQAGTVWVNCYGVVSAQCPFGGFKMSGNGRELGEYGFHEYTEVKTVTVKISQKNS
HttQ103 aggreg – reduces HttQ103-GFP aggregates in PC12 cells; AID 1688; Potency, µM (top dose mostly 46.1 µM), hits mostly inhibitors; 1.1% of 220,000 active; PC12 HttQ103-GFP aggregates, Acumen cytometry, 40 h; note: nearly all actives have a fitted effect of over 60% in size
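PC12/HTTQ103-GFP, ecdysone-inducible; teb 100 nM; cpd qHTS titration; GFP aggregates read on laser cytometer, Ex 488/Em 500-530 nm.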
KinaseGlo FLuc – counter-screen: inhibitors of Kinase-Glo firefly luciferase | Q27757 | 0.28% of 200,000 active | Potency, µM (top dose mostly 38.3 µM), usual class: inhibitors | Kinase-Glo luciferase, ATP luminescence, 8 min; note: nearly all actives have a fitted effect of over 60% in size
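Substrate mix (final 50 mM imidazole pH 7.2, 50 mM KCl, 7 mM MgCl2, 10 uM ATP, 0.01% Tween 20, 0.05% BSA) plus pin-tool compound, then Kinase-Glo detection mix; 8 min ambient, luminescence read.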
HTT cytoprotect – Huntington cell model cytoprotection by ATP luminescence; PC12 HTT-Q103 induced, cytoprotection, ATP luminescence, 40 h; Potency, µM (highest dose often 56.4 µM), actives largely listed as activators; 0.14% of 230,000 active; note: nearly all actives have a fitted effect of over 45% in size
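Huntington model: PC12 line, ecdysone-inducible HTTQ103 exon1–GFP, tebufenozide 100 nM. Test articles in a dose series. Endpoint luminescence from cellular ATP.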
Of the large screens only hits and unclear results are named; the others gave an inactive call. Most compounds without a hit are left out; they make up all but 9% or so of the library. Unless noted, calls come from the whole dose curve; as a rule, active = well fitted curve in the direction sought with a large enough effect; inconclusive = small, poorly fitted or top-dose-only effect, or another doubt; inactive = no such curve, though single readings can be large; an effect the other way counts as inactive or inconclusive.

CC(CCc1ccccc1)NC(=O)C1CCN(C(=O)c2sccc2-n2cccc2)CC1 (configuration not stated)	ALDH1A1 block 0.35µM
CCN(CCO)c1ccc(NC(=S)Nc2cccc(S(=O)(=O)N(C)C)c2)cc1	ALDH1A1 block 25µM (no result: HPGD inh, Lamin A splicing)
COCCNC(=O)c1ccc(N2CCCCC2)c(NS(=O)(=O)c2ccc(C)cc2)c1	ALDH1A1 block 8.91µM
O=[N+]([O-])c1ccc2[nH]c(O)c(N=NC(=S)NCC3CCCO3)c2c1 (configuration not stated)	Lamin A splicing inconclusive, ALDH1A1 block 0.79µM
Cn1cc(SCC(=O)N2CCCc3ccccc32)c2ccccc21	ALDH1A1 block 10µM
COc1ccc(NC(=O)CSc2nnc(-c3ccccc3C)n2N)cc1	HPGD inh inconclusive, Lamin A splicing inconclusive, ALDH1A1 block 12.6µM
O=C(NCc1ccncc1)c1cc2ccccc2nc1Cl	HttQ103 aggreg inconclusive (no result: HPGD inh)
CCN(CC)C(=O)C1CCCN(c2ccc([N+](=O)[O-])cc2/C=N/NC(=O)c2ccccc2)C1 (configuration not stated)	ALDH1A1 block 28µM, HttQ103 aggreg inconclusive
CC1CC2(CC(C)(C(=O)CSc3nc4ccccc4s3)OC2=O)C(=O)O1 (configuration not stated)	none
Cc1nn(C(=O)c2cccnc2)c(C)c1Sc1ccc(Br)cc1	HPGD inh 14µM
CCOC(=O)c1cn2nc(-c3ccc(OC)cc3)cc2nc1C1CCN(C(=O)OC(C)(C)C)CC1	HPGD inh inconclusive, ALDH1A1 block inconclusive
O=C(c1ccc(-c2cc(Cl)ccc2Cl)o1)N1CCOCC1	Lamin A splicing inconclusive (no result: HPGD inh)
COC(=O)c1cn(CC(=O)N2CCCCC2C)c2ccccc12 (configuration not stated)	none
CC(C)NC(=O)CSCc1c(Cl)cccc1Cl	HPGD inh 14µM, ALDH1A1 block inconclusive
CCOC(=O)COc1c(Br)cc(/C=C2\SC(=O)N(CC(=O)N3CCCC3)C2=O)cc1OC	ALDH1A1 block 22µM
Cc1c(N=C2NN=C(c3ccc(Cl)cc3)CS2)c(=O)n(-c2ccccc2)n1C	ALDH1A1 block 17.8µM (no result: HPGD inh)
COc1ccc(Cn2c(SCC#N)nc3ccc(N4CCOCC4)cc3c2=O)cc1	ALDH1A1 block inconclusive (no result: HPGD inh, Lamin A splicing)
CC(C)CNC(=S)NC(=O)c1ccc(Cl)cc1Cl	ALDH1A1 block 22.4µM (no result: HPGD inh, KinaseGlo FLuc)
CC(C)n1nnnc1SCC(=O)c1ccc2c(c1)OCCO2	ALDH1A1 block inconclusive
CCCCN1C=CC(=C2C(=O)c3ccccc3C2=O)C=C1	ALDH1A1 block 2.8µM, KinaseGlo FLuc 1.1µM (no result: HPGD inh, Lamin A splicing)
Cc1ccc(NC(=O)COc2cccc3ccc(C)nc23)c(Br)c1	HPGD inh 11.2µM, ALDH1A1 block inconclusive (no result: HTT cytoprotect)
O=c1nc2ccccc2c(NS(=O)(=O)c2ccccc2)n1-c1ccccc1	ALDH1A1 block 0.89µM
CC(=O)CC1(O)C(=O)N(Cc2ccccc2)c2ccccc21 (configuration not stated)	ALDH1A1 block inconclusive
Cc1ccc(OCCCN2C(=O)C(=O)c3cc(C)ccc32)cc1	ALDH1A1 block 0.1µM (no result: HPGD inh, Lamin A splicing)
COc1ccc(C(=O)N2CCC3(CC2)CN(c2ccccc2)C3)cc1	none (no result: Lamin A splicing, HttQ103 aggreg)
OCCNc1nc(-c2ccccc2)c2cc(Cl)ccc2n1	ALDH1A1 block inconclusive (no result: HPGD inh, Lamin A splicing)
CC(=O)NC1=NC(=O)/C(=C/c2cn(C(C)=O)nc2-c2ccccc2)S1	Lamin A splicing inconclusive, ALDH1A1 block 10µM, HttQ103 aggreg inconclusive (no result: HPGD inh)
CCOC(=O)C1(Cc2ccccc2C(F)(F)F)CCN(Cc2ccc(COC)o2)CC1	none (no result: HPGD inh, Lamin A splicing, KinaseGlo FLuc)
CN=C1NN=C(c2cc(C)n(-c3ccc(Cl)cc3)c2C)CS1	ALDH1A1 block 8.91µM (no result: HPGD inh)
Cc1ccc2[nH]c(=O)c(CN(Cc3cccs3)Cc3nnnn3CC3CCCO3)cc2c1 (configuration not stated)	ALDH1A1 block 20µM
COc1ccc(NC(=S)Nc2ccc(OCc3ccccc3)cc2)c(OC)c1	Lamin A splicing inconclusive, ALDH1A1 block 10µM
COc1ccccc1NS(=O)(=O)c1cc(NC(=O)c2cnccn2)ccc1N1CCOCC1	none (no result: HPGD inh, Lamin A splicing, ALDH1A1 block, KinaseGlo FLuc)
COc1ccccc1N1CCN(C(c2cc3ccc(C)cc3[nH]c2=O)c2nnnn2C2CCCC2)CC1 (configuration not stated)	ALDH1A1 block 25µM
Cc1ccc(C)c(S(=O)(=O)N2CCN(C(C(=O)Nc3ccc(F)cc3)c3ccccc3)CC2)c1 (configuration not stated)	ALDH1A1 block 11µM
O=C(O)CSc1nnc(Cn2nnc3ccccc32)n1CCc1ccccc1	HPGD inh inconclusive
CC(C)Cc1ccc(/C=C/C(=O)N2CCOCC2)cc1	none (no result: HPGD inh, Lamin A splicing)
